Source: PubChem (National Center for Advancing Translational Sciences (NCATS))
NPSR antagonist: blocks cAMP signaling of the human neuropeptide S receptor; Q6W5P4; CHO-NPSR cells, cAMP TR-FRET, antagonist mode; Potency, µM (series often up to 38.3 µM), inactives show at the highest dose activity change, negative = inhibition, actives largely listed as inhibitors; 1% of 220,000 active; note: nearly all actives have a fitted effect of over 50% in size
HPGD block: blocks human HPGD enzyme activity; Potency, µM, for inactives: at the highest dose activity change, negative = inhibition, usual class: inhibitors; P15428; AID 894; 4.3% of 150,000 active; purified HPGD, NADH fluorescence kinetic, PGE2 substrate; active = well fitted inhibition curve with a large enough effect, not every such curve was filed as active; inconclusive = small, poorly fitted or top-dose-only effect, or another doubt; inactive = no such curve, though single readings can be large or run the other way
Target sequence (P15428 whole entry, looked up): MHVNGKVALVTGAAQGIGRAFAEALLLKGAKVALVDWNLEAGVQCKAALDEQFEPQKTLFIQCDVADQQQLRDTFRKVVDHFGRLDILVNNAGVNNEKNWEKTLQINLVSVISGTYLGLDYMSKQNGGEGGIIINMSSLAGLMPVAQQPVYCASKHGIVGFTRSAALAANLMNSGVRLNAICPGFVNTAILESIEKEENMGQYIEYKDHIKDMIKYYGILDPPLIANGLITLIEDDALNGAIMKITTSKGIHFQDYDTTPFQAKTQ
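NADH formation kinetics: reaction with 30 uM PGE2 and 1 mM NAD+ (final), 20 nM enzyme, Tris-HCl pH 8 with Tween 20, after 15 min compound preincubation at room temperature. Fluorescence change, last versus first of five reads.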
Tau fluor counter: counter-screen for tau fibril formation inhibitors. tau K18 P301L Alexa594 fluorescence, heparin fibrillization. Potency, µM (series often up to 57.7 µM), for inactives: at the top dose activity change, negative = decrease. 0.93% of 280,000 active; note: nearly all actives have a fitted effect of over 55% in size
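Human K18 P301L tau (15 uM unlabeled plus 0.24 uM Alexa 594-labeled, final) in 100 mM sodium acetate pH 7 was mixed with compound and 20 uM heparin and incubated 6 hr at 37 C.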
ALDH1A1 inh: ALDH1A1 (human) enzyme inhibition. Purified ALDH1A1, NADH fluorescence, propionaldehyde substrate. Potency, µM (series often up to 75.3 µM), without a hit: at the highest dose activity, negative = inhibition, usual class: inhibitors. 7.3% of 220,000 active; active = well fitted inhibition curve with a large enough effect, not every such curve was filed as active; inconclusive = small, poorly fitted or top-dose-only effect, or another doubt; inactive = no such curve, though single readings can be large or run the other way;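 note: plate controls were no enzyme wells and a reference inhibitor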
Tau fibril ThT: blocks human tau fibril formation measured by thioflavin T; P10636; recombinant tau K18 P301L, heparin-induced fibrillization, ThT fluorescence; Potency, µM (highest dose often 57.4 µM), for the others: at the highest dose activity, negative = inhibition, hits mostly inhibitors; 2.1% of 270,000 active; AID 1460; note: nearly all actives have a fitted effect of over 55% in size
Target sequence (P10636 561-689 P618L limits assumed): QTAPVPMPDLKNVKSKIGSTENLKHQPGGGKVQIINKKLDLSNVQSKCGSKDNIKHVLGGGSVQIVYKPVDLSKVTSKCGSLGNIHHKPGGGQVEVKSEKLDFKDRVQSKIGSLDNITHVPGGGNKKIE
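In this qHTS, human K18 P301L tau is incubated with compound and heparin for 6 hr at 37 C, and Thioflavin T fluorescence then reports fibril load.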
Tau fibril FP: blocks human tau fibril formation measured by polarization | Potency, µM (series often up to 57.7 µM), for the others: at the highest dose activity, negative = inhibition, most hits filed as inhibitors | K18 P301L tau heparin fibrillization, Alexa594 FP, 6 h | 0.39% of 280,000 active | AID 1468; note: nearly all actives have a fitted effect of over 55% in size
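Heparin (20 uM) drove fibril formation of recombinant tau K18 P301L, 15 uM unlabeled with 0.24 uM Alexa 594 label, for 6 hr at 37 C in 100 mM sodium acetate pH 7. Fluorescence polarization (555/632 nm) read 1 hr after 30 uM ThT.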
Active calls of the source: *; ? = inconclusive; / = no result shown; [ ] = dose if it differs, or a comment. Only some compounds are listed: those with a hit (about 9.5% of all), similar ones and a draw of the others. Unless noted, calls come from the whole dose curve; as a rule, active = well fitted curve in the direction sought with a large enough effect; inconclusive = small, poorly fitted or top-dose-only effect, or another doubt; inactive = no such curve, though single readings can be large; an effect the other way counts as inactive or inconclusive. Unless noted, % is set by controls: 0 for no effect and ±100 for the full control effect; potency is the fitted concentration of half-maximal effect.

SMILES | NPSR antagonist | HPGD block | Tau fluor counter | ALDH1A1 inh | Tau fibril ThT | Tau fibril FP
Cc1cc(/C=C2/C(=O)N(C)C(=S)N2C)ccc1N1CCCC1 | -52% | / | ? | ? | 4µM* | -3%
COCC(C)NC(C(=O)Nc1cccc(C(C)=O)c1)c1ccccc1 (stereo not drawn) | 8% | / | 3% | 14µM* | 1% | 6%
CCc1cccc(CC)c1NC(=O)CCS(=O)(=O)c1ccc(Br)s1 | / | / | -12% | / | 0% | -2%
COc1cc(OC)c(NC(=O)Nc2sc3nc4n(c(=O)c3c2C)CCC(C)CC4)cc1Cl (stereo not drawn) | / | / | 4µM*[quencher] | / | ? | 11%
COc1cccc(CNCCO)c1OCc1ccc(Cl)cc1 | 24% | / | -2% | 8% | -3% | 0%
CCOc1ccc(Nc2nc3ccccc3n3nnnc23)cc1 | -15%[46.1 µM] | -33% | ? | 3% | -16% | 10%
CCn1c(C)nc2cc(C(=O)NNC(=S)Nc3ccc(Cl)cc3)ccc21 | -8% | / | -13% | / | ? | 6%
CCOC(=O)C1=C(C)N(c2ccccc2)C(=O)/C1=C\c1ccco1 | -34% | -18% | -13% | 11µM* | ? | ?
O=C1C(=O)c2ccccc2C(O)=C1C1CCC(c2ccc(Cl)cc2)CC1 (stereo not drawn) | / | ? | -21% | 3% | ? | 2%
Cc1oc(C)c2c(=O)ccc3c(c12)OC(N)=C(C#N)C3c1ccccc1Cl (stereo not drawn) | 10µM* | -10% | ? | 25µM* | 20µM* | ?
O=C(NC1CCCC1)c1ccc2c(=O)n(Cc3ccccc3)c(SCc3ccccc3)nc2c1 | / | / | -9% | / | 0% | -3%
CCOC(=O)CSc1nc(-c2ccc(OC)cc2)ns1 | -6%[46.1 µM] | 35µM* | -19% | 25µM* | ? | -11%
COc1cc(/C=N/NC(=O)c2ccc(O)cc2)ccc1Oc1ccc([N+](=O)[O-])cn1 | -3% | 22µM* | 10% | 18% | 9% | 3%
COc1ccc2ccccc2c1/C=N/O | 4%[46.1 µM] | 7.1µM* | 11% | -3% | -6% | 6%
Cc1ccc(N=C2NC(=O)/C(=C/c3cccn3C)S2)c(C)c1 | ? | / | -3% | 11% | ? | 10%
CCCCc1nc2c(c3c1C[C@H](C)OC3)CN(C(=O)C1CC1)CC2 | / | -1% | 0%[11.6 µM] | 6%[13.5 µM] | 7%[11.5 µM] | 6%[11.6 µM]
O=C(CSCc1c(F)cccc1Cl)NCc1ccco1 | -5%[46.1 µM] | 14µM* | -7% | ? | -14% | ?
CCn1c(CNc2nc(-c3ccccc3)cs2)nnc1SCC(=O)NCc1ccco1 | 8%[46.1 µM] | ? | -18% | 28µM* | ? | ?
COC(=O)c1c(OC)cc2c(c1C)Oc1c(Cl)c(O)c(Cl)c(C)c1C(=O)O2 | / | ? | -16% | ? | ? | 1%
COc1ccc(NS(=O)(=O)c2cccc(Cl)c2)cc1S(=O)(=O)N1CCCCC1 | -19% | -9% | 4% | 16µM* | 2% | 2%
COc1ccc(N=C2SCC(=O)N2Cc2ccccc2)cc1 | -18% | / | -20% | ? | ? | -3%
CCOC(=O)C1CCN(C(=O)CSc2ccc(Br)cc2)CC1 | 3% | / | -6% | 32µM* | -11% | 9%
O=C(c1cccc(S(=O)(=O)NCCOc2ccccc2)c1)N1CCN(c2ncccn2)CC1 | -10%[46.1 µM] | -19% | -6% | ? | -11% | -10%
CCOC(=O)c1c(N)sc(C(=O)Nc2ccccc2)c1C | 15% | / | -20% | 10µM* | ? | 14%
CCCCC/C=C\C/C=C\C/C=C\C=C\[C@@H](O)CCCC(=O)O | / | -5% | 1% | 5% | ? | -4%
SMILES | NPSR antagonist | HPGD block | Tau fluor counter | ALDH1A1 inh | Tau fibril ThT | Tau fibril FP
O=Cc1cccn1-c1sc2c(c1C(=O)O)CCCC2 | 0% | -10% | 0% | 5% | -6% | 4%
C=CCn1c(=S)[nH]c2nc3c(cc2c1=O)CCCC3 | 24%[46.1 µM] | -15% | -4% | ? | -12% | -3%
N#C/C(C(N)=O)=c1/ccc2c(c1)N1C3=C(CCCC3)CC3CCCCC31N=2 (stereo not drawn) | 10µM* | 0% | ? | -8% | ? | ?
CCc1ccccc1-n1c(SCC(=O)N2CCCC2)nc2[nH]ncc2c1=O | 12% | / | -1% | ? | -2% | 2%
CCOC(=O)c1ccc(N2CSC3=C(C#N)C(c4ccc(OC)cc4OC)CC(=O)N3C2)cc1 (stereo not drawn) | -28%[46.1 µM] | -9% | ? | 14µM* | 25µM* | -7%
COc1cccc(-c2nnc(SCC(=O)N3CCCc4ccccc43)o2)c1 | -28%[46.1 µM] | 28µM* | -9% | 7.9µM* | ? | 12%
CCOC(=O)/C=C1\NC(C)(C)Cc2cc(OC)c(OC)cc21 | 2%[46.1 µM] | -5% | -9% | -4% | -14% | -10%
Cc1c2cnn(CC(=O)N3CCN(c4ccc(F)cc4)CC3)c(=O)c2c(C)n1Cc1ccccc1F | / | / | -12% | / | ? | -1%
S=C(NCC(c1ccco1)N1CCCC1)Nc1ccccc1 (stereo not drawn) | 7% | / | 3% | -15% | 1% | 5%
CN(C)c1ccc(NC(=O)c2cn(-c3ccccc3)nc2-c2cccs2)cc1 | -19%[46.1 µM] | -13% | 8.9µM*[quencher] | 8.9µM* | ? | 14%
CCc1nnc(NC(=O)CSc2nc(-c3ccccc3)cc(-c3ccc(OC)cc3)c2C#N)s1 | 7.9µM* | ? | -13% | 5% | 6% | 2%
Cn1cccc1/C=C1\CCc2ccccc2C1=O | -22% | / | -19% | -16% | ? | -2%
O=C(CSc1nnnn1C1CCCCC1)Nc1ccc2c(c1)OCO2 | -7%[46.1 µM] | -3% | -12% | 7.9µM* | -12% | 8%
CCOc1ccccc1NC(=O)C1CCCN1S(=O)(=O)c1ccc2c(c1)C(C)(C)C(=O)N2C (stereo not drawn) | / | / | -5% | / | -1% | 2%
O=C(c1cc2cc(Br)ccc2oc1=O)N1CCCC1 | 7%[46.1 µM] | 20µM* | -3% | -5% | -2% | 9%
Cc1ccc(C(=O)Nc2nnc(NC(=S)Nc3ccccc3)s2)cc1 | ? | / | ? | 22µM* | 6% | ?
Cc1nc(NC(=S)Nc2ccccc2)sc1C | 1.3µM* | / | ? | 22µM* | ? | -2%
CN(C)/C=C/C(=O)/C=C/c1ccc(Cl)cc1Cl | -6% | / | -7% | ? | ? | 0%
